Compound activity (PubChem BioAssay)
An excerpt weighted towards active compounds, which were near 9% of everything screened.
HPGD inh – HPGD (human) dehydrogenase inhibition; P15428; purified HPGD, NADH fluorescence kinetic, PGE2 substrate; Potency, µM, for the others: top-dose activity change, negative = inhibition, hits mostly inhibitors; hit rate 4.3% among 150,000; AID 894; note: potency is the fitted concentration of half-maximal effect
Target sequence (P15428 whole entry, looked up): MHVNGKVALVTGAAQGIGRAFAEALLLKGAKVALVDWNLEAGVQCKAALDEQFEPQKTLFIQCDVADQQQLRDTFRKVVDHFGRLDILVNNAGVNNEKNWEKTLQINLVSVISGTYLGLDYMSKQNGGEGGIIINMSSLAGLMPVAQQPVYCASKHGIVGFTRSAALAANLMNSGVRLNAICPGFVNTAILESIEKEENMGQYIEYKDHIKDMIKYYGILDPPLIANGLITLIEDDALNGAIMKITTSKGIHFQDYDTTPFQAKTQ
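NADH formation kinetics: reaction with 30 uM PGE2 and 1 mM NAD+ (final), 20 nM enzyme, Tris-HCl pH 8 with Tween 20, after 15 min compound preincubation at room temperature. Fluorescence change, last versus first of five reads.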
ALDH1A1 inh – ALDH1A1 (human) enzyme inhibition. P00352. Purified ALDH1A1, NADH fluorescence, propionaldehyde substrate. Potency, µM (doses to about 75.3 µM), without a hit: at the highest dose activity, negative = inhibition, most hits filed as inhibitors. hit rate 7.3% among 220,000;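 note: potency is the fitted concentration of half-maximal effect; plate controls were no enzyme wells and a reference inhibitor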
IMPase inh – cell-permeable inhibitors of inositol monophosphatase (IMPase). P97697. CHO-M1 cells, IP1 accumulation, HTRF TR-FRET ratio. inhibition (IP1 accumulation), % at 46.1 µM. 120,000 tested, under 10 active. AID 901; active = well fitted curve in the direction sought with a large enough effect in the signal ratio, not every such curve was filed as active; inconclusive = small, poorly fitted or top-dose-only effect, or a change in a side signal; inactive = no such curve, though single readings can be large or run the other way; the % refers to the signal ratio;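 note: cells stimulated with carbachol in lithium chloride buffer; plate controls were DMSO basal wells for no effect and reference inhibitor wells for full effect; higher means more IMPase inhibition seen as more IP1 and lower FRET ratio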
Target sequence (P97697 whole entry, looked up): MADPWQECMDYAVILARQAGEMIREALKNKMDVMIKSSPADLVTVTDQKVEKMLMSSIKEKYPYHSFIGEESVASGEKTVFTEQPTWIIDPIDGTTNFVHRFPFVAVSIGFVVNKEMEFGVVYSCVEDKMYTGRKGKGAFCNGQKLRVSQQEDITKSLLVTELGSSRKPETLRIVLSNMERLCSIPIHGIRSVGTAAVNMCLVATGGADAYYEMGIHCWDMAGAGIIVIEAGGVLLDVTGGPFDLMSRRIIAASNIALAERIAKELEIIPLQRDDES
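CHO-M1 cells (CHO stably expressing M1 receptor), compound up to 46 uM final, stimulated with carbachol (50 uM as added) in buffer with 50mM LiCl, pH 7.4, 30 min at 37C. Cytosolic IP1 read by TR-FRET; AC50 from Hill fits.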
The depositor's hits bear a star; ! = not confirmed by another sample; [ ] = remark or other dose. Unless noted, calls come from the whole dose curve; as a rule, active = well fitted inhibition curve with a large enough effect (not every such curve was filed as active); inconclusive = small, poorly fitted or top-dose-only effect, or another doubt; inactive = no such curve, though single readings can be large or run the other way. Unless noted, % is set by controls: 0 for no effect and ±100 for the full control effect.

For Cc1cc(-c2nn3c(-c4ccccc4)nnc3s2)c2ccccc2n1 the results were HPGD inh 14.1µM*, ALDH1A1 inh 8.91µM* and IMPase inh 0.7.
`CNC(=O)OC(C)CNS(=O)(=O)c1ccc(C)cc1` (stereo not given) gave HPGD inh -8.0%, ALDH1A1 inh -0.1% and IMPase inh -1.0.
c1coc(-c2nnc3sc(-c4cccs4)nn23)c1 was read as HPGD inh -13.1%, ALDH1A1 inh 20µM* and IMPase inh inconclusive.
Screening CC(C)NC(=O)CN1CCN(C(=O)CCl)CC1 returned ALDH1A1 inh 3.16µM*.
For CC(C)Cn1c(N)c(C(=O)COC(=O)c2cc(F)cc(F)c2)c(=O)n(C)c1=O the results were ALDH1A1 inh 4.3%.
COc1ccc(NC(=S)NC(NC(=O)c2cccc(Cl)c2)C(Cl)(Cl)Cl)c([N+](=O)[O-])c1 (stereo not given) was read as HPGD inh -12.5%, ALDH1A1 inh 17.8µM* and IMPase inh 15.7.
NC(=S)c1ccc[n+]([C@@H]2O[C@@H](COP(=O)([O-])OP(=O)(O)OC[C@@H]3O[C@@H](n4cnc5c(N)ncnc54)[C@@H](OP(=O)(O)O)[C@H]3O)[C@@H](O)[C@H]2O)c1 was read as IMPase inh -5.1.
Screening O=C(O)c1ccc(NCCc2ccc(Cl)cc2)c([N+](=O)[O-])c1 returned ALDH1A1 inh 10.0%.
`S=c1[nH]nc(Cc2cccc3ccccc23)n1-c1ccccc1` gave HPGD inh 14.1µM*, ALDH1A1 inh inconclusive and IMPase inh -5.5.
CCCc1cc(=O)[nH]c(SCC(=O)Nc2ccc(OC(F)F)cc2)n1 was read as HPGD inh -20.3%, ALDH1A1 inh -1.0% and IMPase inh -0.8.
Screening Cn1c(=O)[nH]c(=O)c2c1nc(Sc1ccccc1)n2CCc1ccccc1 returned HPGD inh -7.6%, ALDH1A1 inh 9.6% and IMPase inh 1.4.
For O=C(NC1CC1)c1sc2cc([N+](=O)[O-])ccc2c1Cl the results were HPGD inh 25.1µM* and ALDH1A1 inh 6.7%.
O=Cc1cccn1-c1cccnc1 was read as ALDH1A1 inh -1.9%.
`COc1cc(C(=O)ON=C2C=C(C)C(=O)C(C)=C2)cc(OC)c1OC` gave HPGD inh -15.0% and ALDH1A1 inh -2.7%.
For CCOC(=O)COn1c(=O)c(=O)n(O)c2ccccc21 the results were ALDH1A1 inh inconclusive and IMPase inh 1.9.
O=C1S/C(=C\c2ccccn2)C(=O)N1Cc1ccccc1F was read as HPGD inh 4.0% and ALDH1A1 inh inconclusive.
`CC(NC(=O)COC(=O)C1CSC2(C)CCC(=O)N12)C12CC3CC(CC(C3)C1)C2` (stereo not given) gave ALDH1A1 inh 4.47µM*.
For Cc1ccc(-c2nc(N3CCOCC3)sc2C(=O)N2CCCCC2)cc1 the results were HPGD inh -0.2%, ALDH1A1 inh 7.94µM* and IMPase inh 1.7.
Screening O=c1[nH]c(=S)c2[nH]c(=O)n(-c3ccccc3)c2[nH]1 returned HPGD inh -15.8% and ALDH1A1 inh 0.3%[13.5 µM].
For C=CCNC(=S)N1CCN(CCN=CC2=C(O)CC(c3ccc(Cl)cc3)CC2=O)CC1 (stereo not given) the results were ALDH1A1 inh -15.0%.
`O=C(OCc1cc2ccccc2[nH]c1=O)C1CCCCC1` gave ALDH1A1 inh 20µM* and IMPase inh 5.6.
CN1CCN(c2nc(-c3ccccc3)nc(-c3ccc(F)cc3)c2C#N)CC1 was read as ALDH1A1 inh 0.3%.
Screening COc1cc(O)ccc1-c1nc2cc(C)ccn2c1Nc1ccccc1C returned IMPase inh 3.2.
`O=C(CN1CCCC1)Nc1ccccc1C(=O)c1ccccc1` gave ALDH1A1 inh 14.2%.
`C=CCOc1c(Br)cc(CNn2cn[nH]c2=S)cc1OC` gave ALDH1A1 inh 8.4%.
Screening CCCCc1nnc(NC(=O)CN2C(=O)c3ccccc3C2=O)s1 returned ALDH1A1 inh -0.3%.
For Cc1noc(C)c1-c1nc(NCCN2CCOCC2)c2ccccc2n1 the results were ALDH1A1 inh -7.7%.
O=S(=O)(NCCSc1nc2ccccc2o1)c1ccccc1 was read as HPGD inh -11.1%, ALDH1A1 inh inconclusive and IMPase inh -7.3.
`CC(NC(=O)C(C(=O)c1cccc([N+](=O)[O-])c1)n1cc(Cl)ccc1=O)c1ccccc1` (stereo not given) gave HPGD inh -1.6%, ALDH1A1 inh 2.1% and IMPase inh 15.8.
O=C(NCCCCCCNC(=O)ON=C1CCCCC1)ON=C1CCCCC1 was read as HPGD inh -21.6% and ALDH1A1 inh -10.8%.
`Cc1ccc(NC(=O)Cn2cnc3cc([N+](=O)[O-])ccc3c2=O)c(Cl)c1` gave ALDH1A1 inh 2.82µM*.
`COc1ccc(NC(=O)CN2CCN(c3ccccc3Cl)CC2)cc1` gave HPGD inh -5.1%, ALDH1A1 inh inconclusive and IMPase inh 1.9.
Screening CCN(CC)S(=O)(=O)c1cc(C(=O)Nc2ccncc2)ccc1Cl returned HPGD inh -11.2%, ALDH1A1 inh inconclusive and IMPase inh 3.9.
Screening COc1cc(CN2CCC(N3CCC(C(=O)N4CCCC4)CC3)CC2)cc2c1OCO2 returned ALDH1A1 inh 3.1%.
Screening O=C(NCCCc1ccccc1)c1ccccc1O returned HPGD inh inconclusive, ALDH1A1 inh inconclusive and IMPase inh 2.0.
C=CCOc1c(Cl)cc(CNc2ccc(N(C)C)cc2)cc1OC was read as HPGD inh inconclusive, ALDH1A1 inh 2µM* and IMPase inh 34.3.
COc1cccc(CC(=O)N2CCN(c3ccccc3[N+](=O)[O-])CC2)c1 was read as ALDH1A1 inh -12.0%.
`O/N=C\c1ccc(-c2ccccc2)o1` gave HPGD inh 14.1µM* and ALDH1A1 inh 1.7%.
Screening COc1cc(/C=N/NC(=O)COc2ccc(Cl)cc2)ccc1OS(=O)(=O)c1ccc(C)cc1 returned HPGD inh -16.2%, ALDH1A1 inh inconclusive and IMPase inh 6.9.
Screening O=C(c1cc2nc(-c3ccco3)cc(C(F)(F)F)n2n1)N1CCCc2ccccc21 returned HPGD inh inconclusive, ALDH1A1 inh 17.8µM* and IMPase inh 9.6.
CC(C)NC(=O)N1CC2(CCN(S(=O)(=O)c3ccccc3)CC2)C1 was read as HPGD inh -4.6% and ALDH1A1 inh 1.8%.
For CCC(=O)NC(=S)Nc1cccc(NC(=O)CC)c1 the results were HPGD inh -7.9%, ALDH1A1 inh -2.3% and IMPase inh -12.3.
`COCCn1c(C23CC4CC(CC(C4)C2)C3)n[nH]c1=S` gave HPGD inh 25.1µM*, ALDH1A1 inh -101.2% and IMPase inh -9.7.
Screening CCOC(=O)CC1=NN(c2ccccc2)C(=O)/C1=C\c1ccc(OC)cc1OC returned HPGD inh 28.2µM* and ALDH1A1 inh inconclusive.
For CCOC(=O)C1=C(C)NC(=S)NC1c1ccc(C)s1 (stereo not given) the results were ALDH1A1 inh 2.51µM*.
